# Results taken from PubChem BioAssay (EPA / NIEHS).
# “And” between values parts separate entries of the source, which are not always exact repeats. Identical values can stand only once. Inconclusive results are not listed. Some structures have more than one record in an assay (separate samples or runs), and their calls can disagree. The source made the active and inactive calls. How the source made its calls, unless noted: active means hit-call score of the fitted dose curve at least 0.9, where 1 is the maximum; inactive means score below 0.9.
# How the values were obtained:
# [1] = BSK_4H_Eotaxin3: BioMAP Diversity Plus: 4H Assay for Eotaxin 3 Biomarker Activity (AID 2283000); settings: primary human endothelial cells (HUVEC); actives raise or lower the signal;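 on outcome: CCL26 protein level quantified by ELISA in parallel with SRB cytotoxicity check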
# Method in brief: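 Chemicals were added to human umbilical vein endothelium cultures, and Eotaxin-3 was quantified by ELISA at 24 h. Values were derived by bidirectional fitting with DMSO serving as negative control and activity baseline.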
# [2] = read-out: Intercellular Adhesion Molecule 1 (ICAM1), ICAM1 (gene 3383); assay: BSK_3C_ICAM1: BioMAP Diversity Plus: 3C Assay for Intercellular Adhesion Molecule 1 (ICAM1) Biomarker Activity (AID 2283003); settings: primary human endothelial cells (HUVEC); actives raise or lower the signal
# Method in brief: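 Human vascular endothelial primary cells, 3C conditions, 24 h treatment. ICAM-1 by ELISA.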
# [3] = target: human Retinoic Acid Receptor beta (RARb), RARB (gene 5915) (UniProt P10826); assay: ATG_RARb_TRANS: Attagene TRANS-FACTORIAL HepG2 Assay for human Retinoic Acid Receptor beta (AID 2283004; active means hit-call score of the fitted dose curve at least 0.9, where 1 is the maximum)
# Method in brief: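 Transient transfection of HepG2 with multiple reporter units → chemical dosing, 24 h → total RNA isolation → RT with oligo(dT) → reporter-specific PCR, 6-FAM primer extension, HpaI digest → capillary electrophoresis. Positive direction vs DMSO control.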
# [4] = BSK_3C_Proliferation: Cell Proliferation Assessment in the BioMAP Diversity Plus: 3C Assay (AID 2283006); settings: primary human endothelial cells (HUVEC);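 on AC50: potency may reflect either rise or fall in cell number versus DMSO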
# Method in brief: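 Proliferation of human vascular endothelial primary cells after 48 h dosing, quantified as SRB-stained protein at 560 nm relative to DMSO.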
# [5] = target: Peroxisome proliferator-activated receptor gamma (Homo sapiens) (UniProt P37231); assay: ATG_PPARg_TRANS: Attagene TRANS-FACTORIAL HepG2 Assay for human Peroxisome Proliferator-activated Receptor-gamma (PPARg) (AID 2283007; active means hit-call score of the fitted dose curve at least 0.9, where 1 is the maximum)
# Method in brief: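 HepG2 cells are transiently transfected with GAL4-UAS reporter units driven by chimeric NR-Gal4 fusions and dosed for 24 h. Reporter mRNA is quantified by RT-PCR, 6-FAM labelling, HpaI digestion and capillary electrophoresis. Induction is scored against DMSO.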
# [6] = target: Nuclear receptor subfamily 1 group I member 2 (Homo sapiens) (UniProt O75469); assay: ATG_PXR_TRANS: Attagene TRANS-FACTORIAL HepG2 Assay for human Pregnane X Receptor (PXR) (AID 2283008; active means hit-call score of the fitted dose curve at least 0.9, where 1 is the maximum)
# Method in brief: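 HepG2 cells transiently transfected with GAL4-UAS reporter units and PXR-Gal4 chimera, exposed 24 h. Reporter mRNA quantified by RT-PCR, fluorescent labelling, HpaI digestion and capillary electrophoresis; gain of signal vs DMSO.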
# [7] = target: human Retinoic Acid Receptor gamma (RARg), RARG (gene 5916) (UniProt P13631); assay: ATG_RARg_TRANS: Attagene TRANS-FACTORIAL HepG2 Assay for human Retinoic Acid Receptor gamma (RARg) (AID 2283009; active means hit-call score of the fitted dose curve at least 0.9, where 1 is the maximum)
# Method in brief: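 HepG2, RARg-GAL4 TRANS system, 24 h exposure; reporter mRNA by RT-PCR + CE fluorescence; increase over DMSO.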
# [8] = target: Retinoic acid receptor RXR-alpha (Homo sapiens) (UniProt P19793); assay: ATG_RXRa_TRANS: Attagene TRANS-FACTORIAL HepG2 Assay for human Retinoid X Receptor alpha (RXRa) (AID 2283012; active means hit-call score of the fitted dose curve at least 0.9, where 1 is the maximum)
# Method in brief: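 Cells (HepG2) carried transiently transfected GAL4-responsive reporter units. Following a 24 h chemical incubation, reporter mRNA induction was read via RT-PCR fragment analysis; DMSO served as negative control and baseline.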
# [9] = read-out: E-selectin (Homo sapiens) (UniProt P16581); assay: BSK_3C_Eselectin: BioMAP Diversity Plus: 3C Assay for Eselectin Biomarker Activity (AID 2283015); settings: primary human endothelial cells (HUVEC); actives raise or lower the signal;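 on outcome: cell surface E-selectin protein quantified by ELISA 24 h after dosing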
# Method in brief: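 ELISA read-out of E-selectin on endothelial monolayers after 24 h chemical treatment. Human umbilical vein primary cells served as the system, with DMSO defining baseline activity for bidirectional fitting.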
# [10] = read-out: Interleukin-1 alpha (IL1a), IL1A (gene 3552); assay: BSK_BE3C_IL1a: BioMAP Diversity Plus: BE3C Assay for Interleukin-1 alpha (IL1a) Biomarker Activity (AID 2283016); settings: primary human bronchial epithelial cells; actives raise or lower the signal
# Method in brief: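 Cultures of primary human bronchial epithelial cells receive test chemical. After 24 h, IL-1a is quantified by ELISA, while parallel wells are fixed in TCA and SRB-stained for total protein. Changes in either direction are fitted relative to DMSO.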
# [11] = read-out: Monocyte Chemoattractant Protein-1 (MCP1), CCL2 (gene 6347); assay: BSK_3C_MCP1: BioMAP Diversity Plus: 3C Assay for Monocyte Chemoattractant Protein-1 (MCP1) Biomarker Activity (AID 2283017); settings: primary human endothelial cells (HUVEC); actives raise or lower the signal
# Method in brief: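 ELISA read-out of MCP-1 from human umbilical vein endothelial cell cultures harvested 24 h post-dosing. Gain or loss of signal was fitted relative to DMSO.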
# [12] = read-out: Monocyte Chemoattractant Protein-1 (MCP1), CCL2 (gene 6347); assay: BSK_4H_MCP1: BioMAP Diversity Plus: 4H Assay for Monocyte Chemoattractant Protein-1 (MCP1) Biomarker Activity (AID 2283018); settings: primary human endothelial cells (HUVEC); actives raise or lower the signal
# Method in brief: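 Readout: MCP-1 ELISA on compound-treated HUVEC, sampled 24 h post-dosing. Baseline and negative control DMSO; bidirectional fit. Overt toxicity checked alongside by sulforhodamine B protein staining at time of biomarker measurement.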
# [13] = read-out: Human Leukocyte Antigen - DR isotype (HLADR), HLA-DRA (gene 3122); assay: BSK_3C_HLADR: BioMAP Diversity Plus: 3C Assay for Human Leukocyte Antigen - DR isotype (HLADR) Biomarker Activity (AID 2283019); settings: primary human endothelial cells (HUVEC); actives raise or lower the signal;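 on outcome: ELISA of cell-surface HLA-DR on HUVEC 24 h after dosing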
# Method in brief: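 ELISA readout of surface HLA-DR on human umbilical vein endothelium, taken 24 h after chemical treatment. Gain- and loss-of-signal were both fitted relative to DMSO.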
# [14] = read-out: Interleukin-8 (IL8), CXCL8 (gene 3576); assay: BSK_3C_IL8: BioMAP Diversity Plus: 3C Assay for Interleukin-8 (IL8) Biomarker Activity (AID 2283020); settings: primary human endothelial cells (HUVEC); actives raise or lower the signal
# Method in brief: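 Human vascular endothelial cells (umbilical vein) in the 3C system; IL-8 level detected by ELISA at 24 h post-dose, with DMSO as baseline.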
# [15] = target: human RAR-related Orphan Receptor gamma (RORg), RORC (gene 6097) (UniProt P51449); assay: ATG_RORg_TRANS: Attagene TRANS-FACTORIAL HepG2 Assay for human RAR-related Orphan Receptor gamma (RORg) (AID 2283011; active means hit-call score of the fitted dose curve at least 0.9, where 1 is the maximum)
# Method in brief: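 First, HepG2 liver cells were transfected with GAL4-UAS-driven reporter constructs and the RORg-Gal4 fusion. Next, they were treated with chemical for 24 h. Finally, reporter mRNA was quantified by RT-PCR and capillary electrophoresis, with upward activity fitted against DMSO.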
# [16] = target: human Retinoid X Receptor beta (RXRb), RXRB (gene 6257) (UniProt P28702); assay: ATG_RXRb_TRANS: Attagene TRANS-FACTORIAL HepG2 Assay for human Retinoid X Receptor beta (RXRb) (AID 2283013; active means hit-call score of the fitted dose curve at least 0.9, where 1 is the maximum)
# Method in brief: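 Multiplexed TRANS reporter assay in HepG2; 24 h dosing; reporter mRNA by RT-PCR/CE fluorescence; gain-of-signal relative to DMSO.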
# [17] = target: human Thyroid Receptor alpha (THRa1), THRA (gene 7067) (UniProt P10827); assay: ATG_THRa1_TRANS: Attagene TRANS-FACTORIAL HepG2 Assay for human Thyroid Receptor alpha (THRa1) (AID 2283014; active means hit-call score of the fitted dose curve at least 0.9, where 1 is the maximum)
# Method in brief: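 Reporter transcript induction, read by capillary electrophoresis of 6-FAM-labelled RT-PCR products, reflects activity of a transfected THRa1-Gal4 fusion in HepG2 liver cells. Cells were dosed for 24 h; activity was fitted in the positive direction against DMSO.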
# [18] = target: human Peroxisome Proliferator-activated Receptor delta (PPARd), PPARD (gene 5467) (UniProt Q03181); assay: ATG_PPARd_TRANS: Attagene TRANS-FACTORIAL HepG2 Assay for human Peroxisome Proliferator-activated Receptor delta (PPARd) (AID 2283002; active means hit-call score of the fitted dose curve at least 0.9, where 1 is the maximum)
# Method in brief: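 HepG2 cells transiently transfected with multiplexed GAL4-UAS reporter units and exogenous chimeric NR-Gal4 proteins; 24 h compound exposure. Reporter mRNA measured by RT-PCR, 6-FAM labelling, HpaI digestion and capillary electrophoresis; gain of signal versus DMSO.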
# [19] = target: human RAR-related Orphan Receptor beta (RORb), RORB (gene 6096) (UniProt Q92753); assay: ATG_RORb_TRANS: Attagene TRANS-FACTORIAL HepG2 Assay for human RAR-related Orphan Receptor beta (RORb) (AID 2283010; active means hit-call score of the fitted dose curve at least 0.9, where 1 is the maximum)
# Method in brief: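 In this TRANS-format test, human HepG2 cells express chimeric NR-Gal4 fusion proteins driving GAL4-UAS reporters. After 24 h dosing, reporter transcripts are measured by fluorescent RT-PCR/capillary electrophoresis, with DMSO as negative control.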
# human Retinoid X Receptor beta (RXRb), RXRB (gene 6257), sequence (P28702 whole entry, looked up): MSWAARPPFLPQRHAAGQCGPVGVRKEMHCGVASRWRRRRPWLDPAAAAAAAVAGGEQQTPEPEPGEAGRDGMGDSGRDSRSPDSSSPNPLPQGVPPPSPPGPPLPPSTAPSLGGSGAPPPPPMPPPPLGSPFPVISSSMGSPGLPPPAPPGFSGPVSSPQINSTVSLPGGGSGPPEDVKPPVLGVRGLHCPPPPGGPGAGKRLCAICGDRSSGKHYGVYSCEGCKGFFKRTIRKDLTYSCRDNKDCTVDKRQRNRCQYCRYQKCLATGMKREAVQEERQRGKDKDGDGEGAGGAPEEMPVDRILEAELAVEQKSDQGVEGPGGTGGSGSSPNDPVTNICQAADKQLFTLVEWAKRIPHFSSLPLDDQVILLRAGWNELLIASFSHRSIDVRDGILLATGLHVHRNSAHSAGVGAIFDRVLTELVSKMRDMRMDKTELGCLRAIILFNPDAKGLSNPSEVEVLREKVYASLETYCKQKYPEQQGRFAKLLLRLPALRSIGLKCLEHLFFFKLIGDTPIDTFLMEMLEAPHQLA
# Nuclear receptor subfamily 1 group I member 2 (Homo sapiens), sequence (O75469 whole entry, looked up, the tested form may be a part): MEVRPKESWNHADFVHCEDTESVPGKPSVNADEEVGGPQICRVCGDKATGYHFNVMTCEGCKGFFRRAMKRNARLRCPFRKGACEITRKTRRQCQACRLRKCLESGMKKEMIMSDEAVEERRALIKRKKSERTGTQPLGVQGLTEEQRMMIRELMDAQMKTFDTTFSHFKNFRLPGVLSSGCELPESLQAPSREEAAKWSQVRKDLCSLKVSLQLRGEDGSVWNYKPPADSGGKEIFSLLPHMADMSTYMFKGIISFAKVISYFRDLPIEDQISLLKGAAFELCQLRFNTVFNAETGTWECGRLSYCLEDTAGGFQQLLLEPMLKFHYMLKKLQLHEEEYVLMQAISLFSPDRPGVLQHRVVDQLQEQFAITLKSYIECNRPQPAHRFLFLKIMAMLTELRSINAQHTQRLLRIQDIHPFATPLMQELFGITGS
# human RAR-related Orphan Receptor gamma (RORg), RORC (gene 6097), sequence (P51449 whole entry, looked up, the tested form may be a part): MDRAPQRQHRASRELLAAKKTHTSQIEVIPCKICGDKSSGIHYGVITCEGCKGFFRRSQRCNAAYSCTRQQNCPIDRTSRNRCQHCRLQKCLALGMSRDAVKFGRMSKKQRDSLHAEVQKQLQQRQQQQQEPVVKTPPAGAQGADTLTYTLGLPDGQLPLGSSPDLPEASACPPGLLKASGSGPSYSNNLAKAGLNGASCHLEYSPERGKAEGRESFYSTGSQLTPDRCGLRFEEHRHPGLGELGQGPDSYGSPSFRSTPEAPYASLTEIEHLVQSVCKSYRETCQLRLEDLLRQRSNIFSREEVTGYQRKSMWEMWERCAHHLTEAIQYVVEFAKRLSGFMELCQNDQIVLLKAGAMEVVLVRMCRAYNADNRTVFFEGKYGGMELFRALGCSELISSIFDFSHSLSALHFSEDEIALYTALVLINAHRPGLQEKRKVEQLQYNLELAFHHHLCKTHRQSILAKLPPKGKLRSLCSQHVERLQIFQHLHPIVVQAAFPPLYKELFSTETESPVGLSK
# Peroxisome proliferator-activated receptor gamma (Homo sapiens), sequence (P37231 whole entry, looked up, the tested form may be a part): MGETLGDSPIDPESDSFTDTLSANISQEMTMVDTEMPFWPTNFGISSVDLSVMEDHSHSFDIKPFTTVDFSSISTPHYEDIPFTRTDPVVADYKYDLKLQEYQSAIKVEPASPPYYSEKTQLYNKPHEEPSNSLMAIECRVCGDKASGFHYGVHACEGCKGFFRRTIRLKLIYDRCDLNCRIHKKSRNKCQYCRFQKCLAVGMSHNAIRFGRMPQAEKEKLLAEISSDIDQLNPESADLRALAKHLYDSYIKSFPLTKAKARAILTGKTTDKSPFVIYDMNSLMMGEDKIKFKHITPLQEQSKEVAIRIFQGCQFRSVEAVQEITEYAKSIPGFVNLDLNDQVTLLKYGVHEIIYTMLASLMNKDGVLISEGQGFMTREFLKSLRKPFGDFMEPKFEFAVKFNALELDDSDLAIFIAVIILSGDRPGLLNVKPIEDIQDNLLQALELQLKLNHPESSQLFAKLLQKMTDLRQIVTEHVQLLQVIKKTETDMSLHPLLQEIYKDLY
# E-selectin (Homo sapiens), sequence (P16581 whole entry, looked up): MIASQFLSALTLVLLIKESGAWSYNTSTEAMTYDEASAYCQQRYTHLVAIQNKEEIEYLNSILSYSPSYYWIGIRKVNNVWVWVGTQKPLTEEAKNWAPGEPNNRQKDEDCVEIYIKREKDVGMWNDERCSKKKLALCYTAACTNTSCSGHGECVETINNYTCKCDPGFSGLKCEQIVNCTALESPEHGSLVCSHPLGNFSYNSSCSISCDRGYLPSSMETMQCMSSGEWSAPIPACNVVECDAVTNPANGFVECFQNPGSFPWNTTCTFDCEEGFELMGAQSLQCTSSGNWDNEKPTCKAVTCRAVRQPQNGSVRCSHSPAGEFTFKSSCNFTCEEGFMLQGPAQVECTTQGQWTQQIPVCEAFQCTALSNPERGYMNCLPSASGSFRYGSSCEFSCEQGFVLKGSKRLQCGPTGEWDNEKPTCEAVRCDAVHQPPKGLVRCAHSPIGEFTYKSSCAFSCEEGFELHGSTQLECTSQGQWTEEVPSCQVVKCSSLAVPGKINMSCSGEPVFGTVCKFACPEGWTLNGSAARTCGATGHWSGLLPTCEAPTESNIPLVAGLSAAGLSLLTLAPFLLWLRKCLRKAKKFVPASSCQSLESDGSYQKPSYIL
# human Retinoic Acid Receptor beta (RARb), RARB (gene 5915), sequence (P10826 whole entry, looked up): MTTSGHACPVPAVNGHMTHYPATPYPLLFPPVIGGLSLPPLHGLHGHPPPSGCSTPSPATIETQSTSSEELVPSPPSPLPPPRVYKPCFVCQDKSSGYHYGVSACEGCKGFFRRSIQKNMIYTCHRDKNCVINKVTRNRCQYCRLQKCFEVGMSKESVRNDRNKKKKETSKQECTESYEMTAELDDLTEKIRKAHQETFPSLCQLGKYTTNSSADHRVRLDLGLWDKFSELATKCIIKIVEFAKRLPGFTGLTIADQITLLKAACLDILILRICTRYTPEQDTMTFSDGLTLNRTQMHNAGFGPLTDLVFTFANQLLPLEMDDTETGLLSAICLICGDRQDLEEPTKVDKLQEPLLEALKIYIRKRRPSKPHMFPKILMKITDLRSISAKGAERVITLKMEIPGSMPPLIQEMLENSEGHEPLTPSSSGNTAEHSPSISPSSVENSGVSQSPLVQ
# human Retinoic Acid Receptor gamma (RARg), RARG (gene 5916), sequence (P13631 whole entry, looked up, the tested form may be a part): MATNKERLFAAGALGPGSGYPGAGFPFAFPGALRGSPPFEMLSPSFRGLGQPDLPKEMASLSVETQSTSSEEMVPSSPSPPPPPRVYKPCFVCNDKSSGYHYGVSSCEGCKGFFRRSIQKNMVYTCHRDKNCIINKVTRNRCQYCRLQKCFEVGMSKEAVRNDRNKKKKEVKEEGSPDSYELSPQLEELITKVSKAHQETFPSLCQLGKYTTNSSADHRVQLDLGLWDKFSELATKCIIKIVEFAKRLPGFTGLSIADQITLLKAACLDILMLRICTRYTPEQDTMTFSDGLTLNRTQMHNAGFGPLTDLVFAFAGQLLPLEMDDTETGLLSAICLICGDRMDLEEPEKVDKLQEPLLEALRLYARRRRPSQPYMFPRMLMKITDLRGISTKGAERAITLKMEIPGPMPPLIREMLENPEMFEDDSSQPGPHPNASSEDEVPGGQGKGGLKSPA
# Retinoic acid receptor RXR-alpha (Homo sapiens), sequence (P19793 whole entry, looked up, the tested form may be a part): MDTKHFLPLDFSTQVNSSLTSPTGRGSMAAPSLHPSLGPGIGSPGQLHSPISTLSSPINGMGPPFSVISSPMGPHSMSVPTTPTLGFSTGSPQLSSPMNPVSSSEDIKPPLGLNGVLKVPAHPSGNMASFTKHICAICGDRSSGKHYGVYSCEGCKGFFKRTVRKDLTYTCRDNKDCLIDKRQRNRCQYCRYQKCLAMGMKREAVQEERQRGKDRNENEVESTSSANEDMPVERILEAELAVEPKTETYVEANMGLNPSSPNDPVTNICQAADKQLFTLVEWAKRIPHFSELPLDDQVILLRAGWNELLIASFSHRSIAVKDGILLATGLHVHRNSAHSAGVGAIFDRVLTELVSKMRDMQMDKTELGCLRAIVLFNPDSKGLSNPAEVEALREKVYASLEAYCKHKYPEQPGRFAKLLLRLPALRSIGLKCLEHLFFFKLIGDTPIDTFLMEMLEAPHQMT
# human Thyroid Receptor alpha (THRa1), THRA (gene 7067), sequence (P10827 whole entry, looked up, the tested form may be a part): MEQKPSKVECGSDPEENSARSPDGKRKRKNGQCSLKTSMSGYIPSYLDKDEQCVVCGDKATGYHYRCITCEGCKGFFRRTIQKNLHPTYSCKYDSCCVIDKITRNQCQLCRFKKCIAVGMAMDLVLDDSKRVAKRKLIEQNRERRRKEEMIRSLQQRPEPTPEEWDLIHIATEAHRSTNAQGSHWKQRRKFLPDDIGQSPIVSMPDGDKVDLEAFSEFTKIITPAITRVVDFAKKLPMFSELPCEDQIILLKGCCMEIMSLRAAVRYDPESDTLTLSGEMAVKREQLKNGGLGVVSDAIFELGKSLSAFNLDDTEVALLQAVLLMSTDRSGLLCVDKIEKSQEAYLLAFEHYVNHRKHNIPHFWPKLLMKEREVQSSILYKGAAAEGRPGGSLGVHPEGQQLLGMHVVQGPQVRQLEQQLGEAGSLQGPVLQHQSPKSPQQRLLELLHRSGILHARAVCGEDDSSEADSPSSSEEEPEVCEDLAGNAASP
# human RAR-related Orphan Receptor beta (RORb), RORB (gene 6096), sequence (Q92753 whole entry, looked up, the tested form may be a part): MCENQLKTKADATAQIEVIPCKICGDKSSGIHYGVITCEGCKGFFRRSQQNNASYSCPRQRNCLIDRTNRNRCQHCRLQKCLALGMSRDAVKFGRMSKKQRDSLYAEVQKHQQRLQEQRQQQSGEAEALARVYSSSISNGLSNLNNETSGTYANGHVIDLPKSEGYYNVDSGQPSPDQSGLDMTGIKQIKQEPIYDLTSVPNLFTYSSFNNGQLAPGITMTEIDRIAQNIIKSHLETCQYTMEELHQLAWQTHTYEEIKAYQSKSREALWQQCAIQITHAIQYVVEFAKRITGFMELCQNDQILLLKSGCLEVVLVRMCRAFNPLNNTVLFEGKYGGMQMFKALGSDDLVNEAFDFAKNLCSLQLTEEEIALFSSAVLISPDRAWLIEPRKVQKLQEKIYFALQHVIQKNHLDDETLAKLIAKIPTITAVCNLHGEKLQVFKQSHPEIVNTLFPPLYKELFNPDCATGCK
compound,measurement,setting,value
O=S(=O)(OCCOC(F)(F)F)C(F)(F)F,outcome,[1],inactive
same,outcome,[2],inactive
same,outcome,[3],inactive
same,outcome,[4],inactive
same,outcome,[5],inactive
same,outcome,[6],inactive
same,outcome,[7],inactive
same,outcome,[8],inactive
same,outcome,[9],inactive
same,outcome,[10],inactive
same,outcome,[11],inactive
same,outcome,[12],inactive
same,outcome,[13],inactive
same,outcome,[14],inactive
FC(F)(I)C(F)(F)C(F)(F)C(F)(F)I,AC50,[1],52.2 µM (active) and 47.2 µM (active) and 45.6 µM (active)
same,AC50,[2],39.6 µM (active) and 45.6 µM (active) and 52.7 µM (active)
same,outcome,[3],inactive
same,AC50,[4],49.8 µM (active) and 52.8 µM (active) and 49.4 µM (active)
same,AC50,[5],48.6 µM (active)
same,outcome,[6],inactive
same,outcome,[15],inactive
same,outcome,[16],inactive
same,AC50,[9],49 µM (active) and 50.6 µM (active) and 53.6 µM (active)
same,AC50,[10],47.5 µM (active) and 46 µM (active) and 45 µM (active)
same,AC50,[11],44.5 µM (active) and 49 µM (active) and 51.6 µM (active)
same,AC50,[12],45.6 µM (active) and 19.3 µM (active)
same,outcome,[12],inactive
same,AC50,[13],50.2 µM (active) and 46.5 µM (active) and 59 µM (active)
same,AC50,[14],46.1 µM (active) and 53.1 µM (active) and 53.3 µM (active)
C=CC(=O)OCC(F)(F)C(F)(F)C(F)(F)C(F)(F)COC(=O)C=C,AC50,[1],20 µM (active) and 18 µM (active)
same,AC50,[2],47.1 µM (active) and 48.3 µM (active)
same,outcome,[3],inactive
same,AC50,[4],9.61 µM (active) and 8.46 µM (active)
same,AC50,[5],37.8 µM (active)
same,outcome,[6],inactive
same,outcome,[15],inactive
same,outcome,[8],inactive
same,outcome,[17],inactive
same,AC50,[9],35.8 µM (active) and 38.1 µM (active)
same,AC50,[10],20.2 µM (active) and 25.4 µM (active)
same,AC50,[11],33.8 µM (active) and 22.1 µM (active)
same,AC50,[12],49.4 µM (active) and 49 µM (active)
same,AC50,[13],17.2 µM (active) and 18.1 µM (active)
same,AC50,[14],23.6 µM (active) and 44.4 µM (active)
FC(F)(F)C(F)(F)CNCC(F)(F)C(F)(F)F,outcome,[1],inactive
same,outcome,[18],inactive
same,outcome,[2],inactive
same,outcome,[4],inactive
same,outcome,[5],inactive
same,outcome,[6],inactive
same,outcome,[7],inactive
same,outcome,[16],inactive
same,outcome,[17],inactive
same,outcome,[9],inactive
same,outcome,[10],inactive
same,outcome,[11],inactive
same,outcome,[12],inactive
same,outcome,[13],inactive
same,AC50,[14],30 µM (active)
same,outcome,[14],inactive
CCc1ccc(C(c2ccc(CC)cc2)C(Cl)Cl)cc1,AC50,[1],14.1 µM (active)
same,outcome,[2],inactive
same,AC50,[4],13.1 µM (active)
same,outcome,[5],inactive
same,AC50,[6],3.55 µM (active)
same,outcome,[15],inactive
same,outcome,[8],inactive
same,outcome,[17],inactive
same,outcome,[9],inactive
same,outcome,[10],inactive
same,AC50,[11],12.9 µM (active)
same,AC50,[12],10.7 µM (active)
same,AC50,[13],11.8 µM (active)
same,AC50,[14],11.6 µM (active)
FC(F)(F)C(F)(F)C(F)(F)CI,outcome,[1],inactive
same,outcome,[2],inactive
same,outcome,[3],inactive
same,outcome,[4],inactive
same,outcome,[6],inactive
same,outcome,[19],inactive
same,outcome,[15],inactive
same,outcome,[17],inactive
same,outcome,[9],inactive
same,outcome,[10],inactive
same,outcome,[11],inactive
same,outcome,[12],inactive
same,outcome,[13],inactive
same,outcome,[14],inactive
CO[Si](OC)(c1ccccc1)c1ccccc1,outcome,[1],inactive
same,outcome,[2],inactive
same,outcome,[3],inactive
same,AC50,[4],37 µM (active)
same,outcome,[5],inactive
same,AC50,[6],15.4 µM (active)
same,outcome,[7],inactive
same,outcome,[8],inactive
same,outcome,[16],inactive
same,AC50,[9],31 µM (active)
same,outcome,[10],inactive
same,AC50,[11],32 µM (active)
same,AC50,[12],0.148 µM (active)
same,AC50,[13],32.5 µM (active)
same,AC50,[14],20 µM (active)
